Records with an inconclusive call do not appear. Calls of active or inactive are those of the source. Calls follow the shape of the dose curve; as a rule, active = well fitted inhibition curve with a large enough effect; inconclusive = small, poorly fitted or top-dose-only effect; inactive = no such curve, though single readings can be large or run the other way.
What follows are molecules tested against N-terminal Xaa-Pro-Lys N-methyltransferase 1 (Homo sapiens) (UniProt Q9BV86) (assay: qHTS Assay for Inhibitors of N-terminal methyltransferase 1 (NTMT1): MTaseGlo Confirmatory Screen, Round 2). Conditions: NTMT1 enzyme, MTase-Glo SAH luminescence; series mostly up to 57.4 µM; activity change, negative = inhibition: at the top concentration.
N-terminal Xaa-Pro-Lys N-methyltransferase 1 (Homo sapiens), sequence (Q9BV86 whole entry, looked up): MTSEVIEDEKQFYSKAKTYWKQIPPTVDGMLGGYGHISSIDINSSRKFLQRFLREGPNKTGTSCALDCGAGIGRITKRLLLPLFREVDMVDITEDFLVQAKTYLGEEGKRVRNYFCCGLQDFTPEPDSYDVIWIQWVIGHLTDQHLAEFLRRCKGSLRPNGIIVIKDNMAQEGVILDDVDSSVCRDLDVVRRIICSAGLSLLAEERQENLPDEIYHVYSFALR
Source text: Assay Submitter (PI): Rong Huang Ph.D, Purdue University, West Lafayette, IN 47907
The N-terminal methytransferase 1 is the first methyltransferase that methylates protein alpha-N-amines and plays an important role in regulating cell mitosis, chromatin interactions and DNA repair. It is observed to be over-expressed in various cancer patient tissues like malignant melanoma and colorectal cancer tissues. Knockdown of NTMT1 in cancer cells causes cell mitotic defects and enhances sensitivity to DNA damaging chemotherapeutics. […] These critical cellular processes in which NTMT1 is implicated, coupled with emerging links to cellular dysfunction, strengthen the inference that NTMT1 is a compelling novel anticancer target. Progress have been made in understanding the molecular properties of NTMT1 and the biological consequences of protein alpha-N-terminal methylation, but there are no specific small molecule probes available for NTMT1 to fully characterize its MTase activity. To address this unmet need, a panel of assay is created and established to enable quantitative high-throughput screening (qHTS) for novel, potent, and selective small molecule NTMT1 inhibitors. Two orthogonal qHTS that use different reagents (ThioGlo vs. MTaseGlo) are developed for primary robotic screening against the NCATS chemical library of more than 400,000 small molecules. Identified inhibitors are reacquired, validated, and further characterized.
MTaseGlo Assay is a luminescence screen that measure the activity of methyltransferases based on the reaction product S-adenosyl homocysteine (SAH). The substrate SAM is converted to SAH upon enzyme activation. MTase-Glo reagent and detection solution convert SAH to ATP and measure the light from the luciferase reaction.
Early Translation Branch (ETB)
National Center for Advancing Translational Sciences (NCATS)
National Institute of Health (NIH)
NTMT1 enzyme, substrate SPKRIA, control peptide RCC1-6 is provided by the Huang laboratory.
In brief, 3 µL of enzyme mixture (final concentrations of 125 nM and 100 µM for NTMT1 and SAM, respectively) into all wells of a 1,536-well solid-bottom white plate (Greiner Bio One, Monroe, NC). 23 nL of DMSO or Ac-RCC1-10 (final concentration range 234 nM to 143 microM) was transferred via Wako Pin-tool (Wako Automation, Richmond, VA) and incubated (RT) for ~15 minutes. Next, 1 µL of substrate (final concentration 1 µM) or buffer was dispensed, and the reaction proceeded for 30 minutes (RT, protected from light) followed by a 1 microL addition of [5X] MTase-Glo Reagent(R). Samples were incubated (RT, protected from light) for 30 minutes to allow for SAH to be converted to ADP, followed by a 5 microL addition of [1X] MTase-Glo Detection Solution(R) to allow for ADP to be converted to ATP, which was then detected with a luciferase reaction. Samples were centrifuged for 15 seconds at 1,000 RPM's, followed by a RT incubation for 30 minutes. Plates were then read using Luminescence optics on a ViewLux detector. Data were normalized to no-enzyme (0% activity) and no-inhibitor (DMSO; 100%) controls, and the resulting percent inhibition data were fitted to a 4-parameter Hill equation using Graphpad Prism.
Potency is read from the fitted curve at half-maximal effect.

Structure (SMILES)	activity change, negative = inhibition	Potency
c1ccc(CCCN2CCN(CCOC(c3ccccc3)c3ccccc3)CC2)cc1	-12.4% (inactive)	
CCCN(CCC)[C@H]1CCc2c(F)ccc(O)c2C1	-16.5% (inactive)	
NCC(O)c1cc(O)c(O)cc1F (stereo not drawn)	-1.51% (inactive)	
O=[N+]([O-])/C=C/c1ccc2c(c1)OCO2	-1.23% (inactive)	
Clc1ccc(N2CC3CCC(C2)N3)nn1	-3.62% (inactive)	
CC(=O)c1c(O)c(C)c(O)c(Cc2c(O)c3c(c(C(=O)/C=C/c4ccccc4)c2O)OC(C)(C)C=C3)c1O	-7.89% (inactive)	
O=[N+]([O-])c1cc(O)c(O)c([N+](=O)[O-])c1	5.85% (inactive)	
N#C/C(=C/c1ccc(O)c(O)c1)C(N)=S	-6.19% (inactive)	
O=S1(=O)N(CCN2CC=C(c3c[nH]c4cc(F)ccc34)CC2)c2cccc3c2N1CCC3	-14.3% (inactive)	
NC(=O)CI		8.91 µM (active)
CC(C)=CCOc1c2occc2cc2ccc(=O)oc12	-1.08% (inactive)	
CNCCc1c[nH]c2ccc(O)cc12	-13.8% (inactive)	
CC(N)[C@H](O)c1ccc(O)c(O)c1 (stereo partly drawn)	5.78% (inactive)	
CC(N)Cc1c[nH]c2ccc(O)cc12 (stereo not drawn)	-14.7% (inactive)	
NC(Cc1cc(O)c(O)cc1O)C(=O)O (stereo not drawn)		15.8 µM (active)
NC(N)=Nc1ccc2[nH]c3c(c2c1)C[C@@]1(O)[C@H]2Cc4ccc(O)c5c4[C@@]1(CCN2CC1CC1)[C@H]3O5		25.1 µM (active)
O=C1CC[C@@]2(O)C3Cc4ccc(O)c5c4C2(CCN3CC2CC2)[C@H]1O5 (stereo partly drawn)	-7.17% (inactive)	
CCn1cnc2c(Nc3cccc(Cl)c3)nc(N[C@@H]3CCCC[C@@H]3N)nc21		11.2 µM (active)
N#CC(C#N)=Cc1ccc(O)c(O)c1	-7.17% (inactive)	
COc1ccc2c(c[n+](C)c3c4cc5c(cc4ccc23)OCO5)c1OC	6.45% (inactive)	
O=[N+]([O-])c1ccc2nc(N3CCNCC3)ccc2c1	-8.93% (inactive)	
CN(N=O)c1cc(O)ccc1O	-20.8% (inactive)	
COC[C@H]1OC(=O)c2coc3c2[C@@]1(C)C1=C(C3=O)C2CCC(=O)[C@@]2(C)C[C@H]1OC(C)=O (stereo partly drawn)	-18.3% (inactive)	

— PubChem BioAssay AID1347147 (National Center for Advancing Translational Sciences (NCATS), 2019)
